PglD inh = PglD (C. jejuni) enzyme inhibition | purified PglD enzyme, DTNB colorimetric CoA detection | inhibition, % at 12.5 µM | actives 0.098% (n = 360,000) | AID 602405; in the data active means inhibition above about 16%, passing the limit was not always enough
miR-122 sensor = blocks miR-122 activity in Huh7 sensor cells; Huh7 miR-122 Renilla luciferase sensor, 48 h; neutral wells = 0, positive control = 100; activation (reporter increase), % at 12.5 µM; actives 0.3% (n = 340,000);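 active means mean replicate activation score at least 90 and every replicate individually at or above 90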;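 further: higher luciferase means less miR-122 activity so hits act as miR-122 inhibitors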
Statin myotox sup = suppression of simvastatin myotoxicity | AID 602340 | rescue of ATP level, % at 7.49 µM | C2C12 myotubes + simvastatin, ATP luminescence, 48 h; scaled: DMSO 0, geranylgeraniol control 100 | actives 0.78% (n = 330,000);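 active means mean ATP rescue above about 67%, or every replicate alone reaching that limit, limit read from the data, passing the limit was not always enough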;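 further: myotubes were challenged with 10 µM simvastatin during compound exposure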
NSD2 HMT inh = inhibitors of human histone methyltransferase NSD2 | NSD2 peptide methylation, AlphaScreen, 120 min | inhibition, % at 12.5 µM | actives 0.54% (n = 310,000); in the data active means inhibition above about 50%
Target sequence (O96028 whole entry, looked up): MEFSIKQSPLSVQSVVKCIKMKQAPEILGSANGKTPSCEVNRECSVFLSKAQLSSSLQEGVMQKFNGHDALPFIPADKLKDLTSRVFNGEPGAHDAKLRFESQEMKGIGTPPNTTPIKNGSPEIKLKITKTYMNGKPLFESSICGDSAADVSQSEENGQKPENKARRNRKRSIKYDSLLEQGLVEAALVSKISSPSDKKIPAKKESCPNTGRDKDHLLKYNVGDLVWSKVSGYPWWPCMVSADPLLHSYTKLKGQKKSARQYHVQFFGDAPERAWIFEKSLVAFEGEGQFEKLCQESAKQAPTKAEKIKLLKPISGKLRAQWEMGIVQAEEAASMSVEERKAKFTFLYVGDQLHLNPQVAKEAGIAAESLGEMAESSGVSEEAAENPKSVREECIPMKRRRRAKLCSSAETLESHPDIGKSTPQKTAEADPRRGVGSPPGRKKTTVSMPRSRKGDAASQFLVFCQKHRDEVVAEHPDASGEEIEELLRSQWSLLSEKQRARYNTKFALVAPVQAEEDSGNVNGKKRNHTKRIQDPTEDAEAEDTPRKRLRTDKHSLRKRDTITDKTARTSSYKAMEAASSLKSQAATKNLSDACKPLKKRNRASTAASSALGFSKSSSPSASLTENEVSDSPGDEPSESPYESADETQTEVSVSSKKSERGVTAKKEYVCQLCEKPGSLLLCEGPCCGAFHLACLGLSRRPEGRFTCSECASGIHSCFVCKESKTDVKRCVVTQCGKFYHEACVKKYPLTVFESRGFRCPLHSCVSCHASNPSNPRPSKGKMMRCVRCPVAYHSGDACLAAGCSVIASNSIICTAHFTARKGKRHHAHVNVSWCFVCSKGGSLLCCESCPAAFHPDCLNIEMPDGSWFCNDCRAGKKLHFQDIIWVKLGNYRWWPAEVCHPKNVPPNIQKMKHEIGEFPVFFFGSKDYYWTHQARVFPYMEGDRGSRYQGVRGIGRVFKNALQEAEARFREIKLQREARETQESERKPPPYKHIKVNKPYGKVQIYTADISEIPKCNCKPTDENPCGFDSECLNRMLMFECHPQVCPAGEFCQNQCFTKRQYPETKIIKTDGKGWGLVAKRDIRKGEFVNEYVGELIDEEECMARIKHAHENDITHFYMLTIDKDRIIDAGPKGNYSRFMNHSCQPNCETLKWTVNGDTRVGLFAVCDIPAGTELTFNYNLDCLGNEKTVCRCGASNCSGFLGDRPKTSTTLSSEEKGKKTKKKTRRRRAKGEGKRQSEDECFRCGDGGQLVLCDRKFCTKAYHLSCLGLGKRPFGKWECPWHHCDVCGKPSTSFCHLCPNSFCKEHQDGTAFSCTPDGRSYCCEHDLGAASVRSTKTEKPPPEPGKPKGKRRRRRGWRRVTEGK
* hit, by the source's call; . = not tested or not shown; [ ] = dose if it differs, or a comment. Compounds with a hit are over-represented: about 1.2% of the library has one in this group of screens.

SMILES	PglD inh	miR-122 sensor	Statin myotox sup	NSD2 HMT inh
C[C@@H]1CCCCO[C@@H](CN(C)C(=O)Nc2cccc3ccccc23)[C@H](C)CN([C@H](C)CO)C(=O)c2cc(NS(=O)(=O)c3ccc(Cl)cc3)ccc2O1	4	2[16.7 µM]	87*	.
Cc1ccc(Sc2cc(NCCCO)c([N+](=O)[O-])c3nonc23)cc1	5	-3	102*	3
Cc1ccc(O)c(NC(=O)Cc2cccc3ccccc23)c1	.	.	.	-1
CCc1c(C(=O)Nc2cc(C(=O)OC)ccc2C)csc1C	-3	-5	7	.
CCC(=O)N1CCc2cc(Br)cc(S(=O)(=O)CC(=O)OC)c21	1	4	105*	.
O=C(Cn1c(=O)[nH]n(-c2ccccc2)c1=O)N1CCCc2ccccc21	0	1	86*	-2
NC(=O)C1CCN(C2=C(NS(=O)(=O)c3ccccc3)C(=O)c3ccccc3C2=O)CC1	.	-5	8	17
COc1ccccc1CNC(=O)C(NC(=O)c1ccccc1)C(C)C (configuration not stated)	.	.	.	-3
CN1c2ccccc2N(C)C1(C)c1cccc2ccccc12	.	.	.	18
CCOc1cc(CNCc2ccncc2)cc(Br)c1OCc1ccccc1F	-1	-13	112*	-1
COC(=O)[C@H](CC(C)C)NS(=O)(=O)c1ccccc1	0	-2	80*	.
CO[C@@H]1CN(C)C(=O)c2cc(NS(=O)(=O)c3ccccc3)ccc2OC[C@H](C)N(Cc2nccs2)C[C@H]1C	-1	.	27	.
COCC(=O)Nc1ccc2c(c1)C(=O)N(C)C[C@@H](OC)[C@H](C)CN[C@H](C)CO2	0	4[16.7 µM]	-4	.
C[C@H]1CN([C@@H](C)CO)C(=O)c2cccc(NC(=O)C3CCCCC3)c2O[C@@H]1CN(C)S(=O)(=O)c1ccc(Cl)cc1	3	9[16.7 µM]	119*	.
CC=Cc1ccc2n(c1=O)C[C@H]1[C@H](CO)[C@@H](C(=O)NCCC)[C@@H]2N1Cc1nccs1 (mixture of isomers)	-2	-3[16.7 µM]	-13	.
COc1cc(OC)c(S(=O)(=O)Nc2ccccc2N2CCCCC2)cc1NC(C)=O	.	7	-1	1
Oc1ccc(/C=N/Nc2cc(N3CCCC3)nc(N3CCCC3)n2)cc1O	.	.	.	110*
S=c1nc(-c2ccco2)[nH][nH]1	-4	5	96*	2
Cc1cccc(OCC(=O)Nc2cc(C)on2)c1	2	2	122*	-1
CCN(CC)c1ccc(NC(=O)COc2ccccc2C#N)cc1S(=O)(=O)Nc1ccc(OC)cc1	-4	-3	.	-3
CN1CCN(C2=Cc3ccccc3Sc3cc(F)ccc32)CC1	4	-2	110*	-2
CC(=O)Nc1ccc(Nc2nc(-c3ccccc3)nc3ccccc23)cc1	.	.	.	11
Cc1nnc(N2C(=O)c3cccc4cccc(c34)C2=O)s1	.	5	.	1
CC(=O)C[C@H]1c2cc(C(F)(F)F)ccc2S(=O)(=O)N1C1CCCCC1	2	118*	0	.
C[C@H](CO)N1C[C@H](C)[C@@H](CN(C)Cc2ccc(-c3ccccc3)cc2)Oc2ccc(NC(=O)CCCCCC(=O)Nc3ccccc3N)cc2CC1=O	0	-2[16.7 µM]	88*	.
O=C(NN1C(=O)c2ccccc2C1=O)C1CCCCC1	4	7	100*	-5
C[C@@H]1CN([C@H](C)CO)C(=O)c2cccc(N(C)C)c2O[C@@H]1CN(C)C	10	-9[16.7 µM]	7	.
CC(C)CC#Cc1cnc2c(c1)C(=O)N([C@H](C)CO)C[C@H](C)[C@@H](CN(C)Cc1cccc(F)c1)O2	1	25[16.7 µM]	36	.
CCCn1c2c(c(O)c(C(=O)NC)c1=O)CCCC2	5	-5	119*	0
C[C@H]1CN([C@@H](C)CO)C(=O)c2cc(NS(=O)(=O)c3ccccc3)ccc2O[C@H]1CN(C)C(=O)Nc1ccc(F)cc1	5	-4[16.7 µM]	34	.

High-throughput results as filed in PubChem BioAssay.
